Measurements from PubChem BioAssay (NCI).
Compounds without any hit were thinned out: in the full panel of roughly 83,000, 20% have a hit.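 The test compound was applied at a single concentration to cells in 96-well plates for 48 hours, and percent growth was recorded.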 Values without a mark were called inactive. Calls of active or inactive are those of the source. Rule for the calls: active = growth percent below 10; inactive = the rest.

Legend:
Test in all cases: NCI-60 one-dose screen, 48 h (100 = growth as untreated, 0 = no growth, -100 = all killed)
Details in all cases: 10 µM unless noted
[1] = system: SR leukemia
[2] = system: RPMI-8226 leukemia
[3] = system: OVCAR-8 ovarian
[4] = system: OVCAR-5 ovarian
[5] = system: OVCAR-4 ovarian
[6] = system: SK-OV-3 ovarian
[7] = system: IGROV1 ovarian
[8] = system: OVCAR-3 ovarian
[9] = system: HS 578T breast
[10] = system: NCI/ADR-RES ovarian
[11] = system: T-47D breast
[12] = system: BT-549 breast
[13] = system: MDA-MB-435 melanoma
[14] = system: SW-620 colon
[15] = system: MCF7 breast
[16] = system: HCT-116 colon
[17] = system: HCC-2998 colon
[18] = system: KM12 colon

Row | SMILES | growth [1] | growth [2] | growth [3] | growth [4] | growth [5] | growth [6] | growth [7] | growth [8] | growth [9] | growth [10] | growth [11] | growth [12] | growth [13] | growth [14] | growth [15] | growth [16] | growth [17] | growth [18]
1 | COc1ccc2c(c1)c(-c1nc(-c3c[nH]c4ncccc34)cs1)cn2CCN | 0.217% (active) | 52.7% | 70.5% | 88.6% | 57.1% | 60.7% | 30.4% | 70.5% | 62.3% | 84.1% | 25.7% | 88.2% | 68.9% | 55.3% | 36.5% | 53.5% | 94.9% | 24.4%
2 | Clc1ccccc1-c1nc(Nc2nc3ccccc3s2)nc(C(Cl)(Cl)Cl)n1 | 79.6% | 10.1% | 68.6% | 74.3% | 64.6% | 56.8% | 54.3% | 4.03% (active) | 70% | 50.6% | 38.7% | 84.2% | 49% | 39.5% | 32.6% | 19.1% | 54.1% | 31.3%
3 | C#Cc1cccc(NC(=O)C2CCCN(C(=O)CCl)C2)c1 (stereo unspecified) | 10.9% [8.25 µM] | 64.4% [8.25 µM] | 30.1% [8.25 µM] | 78.8% [8.25 µM] | 68.9% [8.25 µM] | 89.8% [8.25 µM] | -72% [8.25 µM] (active) | 5.16% [8.25 µM] (active) | 85.6% [8.25 µM] | 93.2% [8.25 µM] | 84.2% [8.25 µM] | 55.1% [8.25 µM] | 43.8% [8.25 µM] | 20.5% [8.25 µM] | 59.1% [8.25 µM] | 13% [8.25 µM] | 97.2% [8.25 µM] | 94.7% [8.25 µM]
4 | Cn1cc(-c2csc(-c3cn(CCN)c4ccc(F)cc34)n2)c2cccnc21 | 2.79% (active) | 67.9% | 72.1% | 80.2% | 54.6% | 78% | 39.6% | 84.1% | 77.9% | 78.3% | 19% | 89.1% | 53.5% | 52.6% | 36.2% | 77.1% | 91.1% | 47.7%
5 | COc1ccc(/C=C(\C#N)c2cc3ccccc3n2S(C)(=O)=O)cc1 | 53.1% | 79.1% | 95.9% | 99.3% | 93.4% | 112% | 74% | 94.8% | 95.6% | 60.1% | 96.2% | 86% | 6.05% (active) | 70.1% | 66.8% | 82.9% | 94% | 69%
6 | CC(=O)Cc1nsc(NC(=O)c2ccoc2COc2ccccc2)n1 | 104% | 88.6% | 103% | 94.1% | 103% | 111% | 95.9% | 111% | 107% | 99.1% | 105% | 94% | 107% | 105% | 98.2% | 98% | 103% | 100%
7 | Fc1ccc(Nc2nnc(-c3ccc(Cl)cc3)o2)cc1 | 90.8% | 99.8% | 86.7% | 98.3% | 94.7% | 77.4% | 90.2% | 110% | 107% | 99% | 66.2% | 99% | 111% | 105% | 75.4% | 85.1% | 98.9% | 97.8%
8 | COc1ccc(-c2nc3c(c(C)nn3-c3ccc(F)cc3)c(=O)[nH]2)cc1 | 15.9% | 89.8% | 60.7% | 85.9% | -39.3% (active) | 31.5% | 53.8% | 55% | 63.4% | 63.9% | 20.2% | 76.3% | 74.7% | 74.6% | 73.7% | 48.5% | 98.4% | 84.4%
9 | O=S(=O)(NCCNc1cc(-c2cn(-c3ccccc3)nc2-c2cccc(O)c2)ccn1)c1ccc(F)cc1 | -5.97% (active) | 9.5% (active) | 23.7% | 62.9% | 41.3% | 46.4% | 46.2% | 35.8% | 15.7% | 17.9% | 7.88% (active) | 32.2% | 2.49% (active) | 18.8% | 10.7% | 23.9% | -34.9% (active) | 11.3%
10 | CN1CCN(CCOc2ccc(-c3cnc4c(-c5cccc(F)c5)cnn4c3)cc2)CC1 | -12.8% (active) | 31.7% | 69.8% | 84.6% | 65.5% | 106% | 63.8% | 56.1% | 77.6% | 72.8% | 56.9% | 92.8% | -47.8% (active) | -28.7% (active) | 37.4% | 23.9% | 63.2% | 11.4%
11 | C[C@@H](C(=O)O)c1ccc2c3cc(Cl)ccc3n(Cc3cc(=O)oc4ccc(Cl)cc34)c2c1 | 94.7% | 109% | 105% | 97.3% | 98.9% | 96.9% | 74.2% | 98.7% | 101% | 98.3% | 86.8% | 86.7% | 104% | 107% | 90.7% | 87.8% | 101% | 99%
12 | Brc1ccc2c(c1)c(-c1nc(-c3c[nH]c4ncccc34)cs1)cn2CCCN1CCCCC1 | -47.5% (active) | -47.9% (active) | 1.18% (active) | 32.3% | 48.4% | 63.1% | 6.09% (active) | -64.3% (active) | 52.1% | 13.4% | 45% | 72.8% | -84% (active) | -63.5% (active) | -68.1% (active) | -62.7% (active) | 34.8% | 14.5%
13 | CCN1CCN(C(=O)[C@]23CC[C@@H](C)[C@H](C)[C@H]2C2=CC[C@@H]4[C@@]5(C)C/C(=C/c6cccc(OC)c6OC)C(=O)C(C)(C)[C@@H]5CC[C@@]4(C)[C@]2(C)CC3)CC1 | 5.2% (active) | 15.4% | 50.3% | 67.8% | 24.5% | 68.6% | 60.7% | 31.2% | 67.6% | 35.3% | 18.2% | 55% | 43.4% | 33.3% | 12.2% | 17.9% | 44.6% | 32.7%
14 | O=C1/C(=C\C(Cl)=C/c2ccc([N+](=O)[O-])cc2)SC(=S)N1CCc1ccc(O)cc1 | 13.2% | -3.41% (active) | 13.3% | -33.9% (active) | 26.7% | 31.8% | -67.9% (active) | -53.6% (active) | 31.2% | 9% (active) | -36.4% (active) | -51.8% (active) | -1.96% (active) | -30.1% (active) | -73.4% (active) | -77.2% (active) | -92.3% (active) | -50.5% (active)
15 | C/C(Cc1ccc(Cl)cc1)=C(/c1ccc(Cl)cc1)c1ccc(OCCN2CCCC2)cc1 | 9.32% (active) | 48.3% | 83.8% | 86% | 78.4% | 99% | 71.8% | 70.5% | 79.1% | 84.4% | 66.3% | 99.2% | 82% | 58.6% | 31% | 30.7% | 68.7% | 53.8%
16 | CC1(C)NCCC[C@]2(C)[C@H]3CC[C@@H]4[C@H]5[C@H](C(=O)/C=C/c6ccccn6)CC[C@]5(CO)CC[C@@]4(C)[C@]3(C)CC[C@@H]12 | -19.6% (active) | -13.1% (active) | 47.6% | 97.9% | 35.9% | 82.2% | 63.4% | 40.9% | 70.8% | 76.8% | 30.7% | 64.6% | 57.3% | -51% (active) | 20.3% | -7.47% (active) | 47.9% | 25.5%
17 | COc1ccc(C2=NN(c3nc(-c4ccc(OC)cc4)c(C#N)c(=O)n3C)C(=O)CC2)cc1 | 87.2% | 95% | 101% | 72.3% | 105% | 96% | 96.3% | 104% | 94.9% | 101% | 92.4% | 107% | 109% | 108% | 92% | 97.4% | 91.8% | 107%
